Here are results for three compounds from PubChem BioAssay (EPA / NIEHS).

Read-out in test [1]: Matrix Metallopeptidase 9 (MMP9), MMP9 (gene 4318)
The test can be described thus: BSK_KF3CT_MMP9: BioMAP Diversity Plus: KF3CT Assay for Matrix Metallopeptidase 9 (MMP9) Biomarker Activity (AID 2283074).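 For AC50: MMP9 protein level quantified by ELISA in the co-culture.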 To be noted: primary human keratinocytes with fibroblasts; actives raise or lower the signal. The essentials:
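ELISA read-out of MMP-9 at 24 h post-dosing in a co-culture of human skin keratinocytes and foreskin fibroblasts. Gain or loss of signal was fitted in both directions against DMSO.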

Read-out in test [2]: urokinase plasminogen activator (uPA), PLAU (gene 5328)
The test can be described thus: BSK_KF3CT_uPA: BioMAP Diversity Plus: KF3CT Assay for urokinase plasminogen activator (uPA) Biomarker Activity (AID 2283075). The note with it: primary human keratinocytes with fibroblasts; actives raise or lower the signal. The method in brief: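 Skin co-culture (keratinocytes + foreskin fibroblasts), human primary; 24 h post-dose; uPA by ELISA; gain/loss fit vs DMSO baseline.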

Read-out in test [3]: CD40, CD40 (gene 958)
The test can be described thus: BSK_LPS_CD40: BioMAP Diversity Plus: LPS Assay for CD40 Biomarker Activity (AID 2283076). The note with it: primary human HUVEC with PBMC; actives raise or lower the signal. The essentials: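 HUVEC plus PBMC co-culture stimulated with LPS; CD40 quantified by ELISA 24 h after compound dosing. Fitting was bidirectional relative to DMSO. SRB staining of parallel cultures flagged overt cytotoxicity.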

Read-out in test [4]: E-selectin (Homo sapiens) (UniProt P16581)
The test can be described thus: BSK_LPS_Eselectin: BioMAP Diversity Plus: LPS Assay for Eselectin Biomarker Activity (AID 2283077). The note with it: primary human HUVEC with PBMC; actives raise or lower the signal. The method in brief: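 Human umbilical vein endothelial cells co-cultured with PBMC under LPS stimulation; cell-surface E-selectin measured by ELISA 24 h after dosing. Change in either direction versus DMSO, with SRB total-protein staining in parallel cultures for cytotoxicity.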

Read-out in test [5]: Interleukin-8 (IL8), CXCL8 (gene 3576)
The experiment in a line: BSK_LPS_IL8: BioMAP Diversity Plus: LPS Assay for Interleukin-8 (IL8) Biomarker Activity (AID 2283078). The note with it: primary human HUVEC with PBMC; actives raise or lower the signal. The method in brief: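 Human umbilical vein endothelial cells co-cultured with PBMC, LPS-stimulated, exposed to compound for 24 h. IL-8 quantified by ELISA; fitted in both directions against DMSO, with SRB total-protein staining of parallel cultures for cytotoxicity.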

Test [6] in a line: BSK_LPS_SRB: Viability Assessment in the BioMAP Diversity Plus: LPS Assay (AID 2283079).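 Note: total protein by sulforhodamine B absorbance as a cytotoxicity measure; measured one day after compound addition.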 The note with it: primary human HUVEC with PBMC. The essentials:
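Co-culture of human umbilical vein endothelial cells and PBMC, read 24 h after dosing. Total protein by 0.1% SRB staining after 10% TCA fixation, absorbance at 560 nm; bidirectional fit against DMSO.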

Read-out in test [7]: Interleukin-1 alpha (IL1a), IL1A (gene 3552)
The experiment in a line: BSK_LPS_IL1a: BioMAP Diversity Plus: LPS Assay for Interleukin-1 alpha (IL1a) Biomarker Activity (AID 2283080). The note with it: primary human HUVEC with PBMC; actives raise or lower the signal. The essentials: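 Human umbilical vein endothelial cells co-cultured with PBMC and stimulated with LPS; IL-1a measured by ELISA 24 h after dosing. Bidirectional fitting against DMSO; cytotoxicity checked by SRB staining in parallel cultures.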

Read-out in test [8]: Monocyte Chemoattractant Protein-1 (MCP1), CCL2 (gene 6347)
The experiment in a line: BSK_LPS_MCP1: BioMAP Diversity Plus: LPS Assay for Monocyte Chemoattractant Protein-1 (MCP1) Biomarker Activity (AID 2283081). To be noted: primary human HUVEC with PBMC; actives raise or lower the signal. The essentials: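 Human umbilical vein endothelial cells co-cultured with PBMC, LPS-stimulated; secreted MCP-1 measured by ELISA 24 h after compound addition. Bidirectional curve fitting against DMSO baseline; SRB total-protein staining in parallel cultures for cytotoxicity.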

A short description of test [9]: BSK_LPS_PGE2: BioMAP Diversity Plus: LPS Assay for Prostaglandin E2 (PGE2) Biomarker Activity (AID 2283082). To be noted: primary human HUVEC with PBMC; actives raise or lower the signal. The essentials: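 PGE2 release measured by ELISA in an LPS-activated co-culture of human umbilical vein endothelial cells and peripheral blood mononuclear cells, read at 24 h post-dosing. DMSO served as baseline for bidirectional curve fitting.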

Read-out in test [10]: Macrophage colony-stimulating factor (MCSF), CSF1 (gene 1435)
The test can be described thus: BSK_LPS_MCSF: BioMAP Diversity Plus: LPS Assay for Macrophage colony-stimulating factor (MCSF) Biomarker Activity (AID 2283083). To be noted: primary human HUVEC with PBMC; actives raise or lower the signal. The method in brief: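 HUVEC–PBMC co-culture, M-CSF measured by ELISA 24 h after chemical dosing. Fitted in both directions relative to DMSO as negative control; overt cytotoxicity assessed by SRB total-protein staining in parallel cultures.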

Read-out in test [11]: Tissue Factor, F3 (gene 2152)
The test can be described thus: BSK_LPS_TissueFactor: BioMAP Diversity Plus: LPS Assay for Tissue Factor Biomarker Activity (AID 2283084). The note with it: primary human HUVEC with PBMC; actives raise or lower the signal. The essentials: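 Human umbilical vein endothelial cells co-cultured with PBMC were dosed with compound. Cell-surface CD142 was measured by ELISA 24 h later. Activity was fitted bidirectionally against DMSO, with SRB total-protein staining in parallel cultures for cytotoxicity.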

Read-out in test [12]: Tumor necrosis factor (Homo sapiens) (UniProt P01375)
The test can be described thus: BSK_LPS_TNFa: BioMAP Diversity Plus: LPS Assay for Tumour Necrosis Factor alpha (TNFa) Biomarker Activity (AID 2283085). To be noted: primary human HUVEC with PBMC; actives raise or lower the signal. The method in brief:
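TNFa was quantified by ELISA in LPS-activated co-cultures of human endothelial cells and PBMC, 24 h post-dosing. Both increases and decreases versus DMSO were fitted.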

Read-out in a further test: CD38, CD38 (gene 952)
The experiment in a line: BSK_SAg_CD38: BioMAP Diversity Plus: SAg Assay for CD38 Biomarker Activity (AID 2283087). To be noted: primary human HUVEC with PBMC; actives raise or lower the signal. The essentials:
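CD38 quantified by ELISA (fluorescence) in a superantigen-activated endothelial cell–PBMC co-culture at 24 h post-dose. Activity fitted in both directions relative to DMSO; parallel SRB and Alamar Blue cytotoxicity read-outs.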

Read-out in test [13]: CD40, CD40 (gene 958)
The test can be described thus: BSK_SAg_CD40: BioMAP Diversity Plus: SAg Assay for CD40 Biomarker Activity (AID 2283088). To be noted: primary human HUVEC with PBMC; actives raise or lower the signal. The essentials: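 HUVEC plus PBMC co-culture, superantigen-activated, with CD40 read by ELISA 24 h after dosing. Curves fitted in both directions against DMSO. Overt cytotoxicity checked by parallel SRB total-protein staining.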

Read-out in another test: CD69, CD69 (gene 969)
The test can be described thus: BSK_SAg_CD69: BioMAP Diversity Plus: SAg Assay for CD69 Biomarker Activity (AID 2283089). The note with it: primary human HUVEC with PBMC; actives raise or lower the signal. The method in brief: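 Values derive from bidirectional fitting relative to DMSO vehicle. Cells: umbilical vein endothelium plus peripheral blood mononuclear cells, treated 24 h before fluorescent ELISA for CD69.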

Read-out in test [14]: Monocyte Chemoattractant Protein-1 (MCP1), CCL2 (gene 6347)
The test can be described thus: BSK_SAg_MCP1: BioMAP Diversity Plus: SAg Assay for Monocyte Chemoattractant Protein-1 (MCP1) Biomarker Activity (AID 2283090). The note with it: primary human HUVEC with PBMC; actives raise or lower the signal. The essentials:
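Values derive from bidirectional fitting of ELISA-measured MCP1 against DMSO controls. Readings were taken 24 h after dosing human vascular endothelial cells co-cultured with peripheral blood mononuclear cells under superantigen stimulation.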

Read-out in test [15]: E-selectin (Homo sapiens) (UniProt P16581)
The test can be described thus: BSK_SAg_Eselectin: BioMAP Diversity Plus: SAg Assay for Eselectin Biomarker Activity (AID 2283091). To be noted: primary human HUVEC with PBMC; actives raise or lower the signal. The method in brief: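 Human umbilical vein endothelial cells co-cultured with peripheral blood mononuclear cells, SAg system. E-selectin is measured by ELISA 24 h after dosing and fitted bidirectionally against DMSO. Cytotoxicity is checked by SRB staining of parallel cultures.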

Read-out in test [16]: Monokine induced gamma interferon (MIG), CXCL9 (gene 4283)
The experiment in a line: BSK_SAg_MIG: BioMAP Diversity Plus: SAg Assay for Monokine induced gamma interferon (MIG) Biomarker Activity (AID 2283092). The note with it: primary human HUVEC with PBMC; actives raise or lower the signal. The essentials:
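Values reflect bidirectional fitting of ELISA-measured MIG against DMSO vehicle, taken 24 h after dosing of a co-culture of human umbilical vein endothelial cells and peripheral blood mononuclear cells.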

A short description of test [17]: BSK_SAg_PBMCCytotoxicity: PBMC Cytotoxicity Assessment in the BioMAP Diversity Plus: SAg Assay (AID 2283093).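 Note: fitted both ways against DMSO so a hit may be loss or gain of signal.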 To be noted: primary human HUVEC with PBMC. The essentials:
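PBMC viability by Alamar Blue reduction, fluorescence read at 546/580 nm after 6 h dye exposure. Cells were dosed 1 h before SEB plus TSST-1 activation (20 ng/mL final each), then held 90 h; endothelial/PBMC human co-culture.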

Read-out in test [18]: Vascular cell adhesion molecule 1 (VCAM1), VCAM1 (gene 7412)
The experiment in a line: BSK_LPS_VCAM1: BioMAP Diversity Plus: LPS Assay for Vascular cell adhesion molecule 1 (VCAM1) Biomarker Activity (AID 2283086). To be noted: primary human HUVEC with PBMC; actives raise or lower the signal. The method in brief:
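VCAM-1 quantified by ELISA in an LPS-activated co-culture of human endothelial cells and peripheral blood mononuclear cells, read 24 h post-treatment. Fitted in both directions versus DMSO; parallel SRB staining flags overt cytotoxicity.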

Calls of active or inactive are those of the source. Rule for the calls: active = hit-call score of the fitted dose curve at least 0.9, where 1 is the maximum; inactive = score below 0.9.

Sequence of E-selectin (Homo sapiens) (P16581 whole entry, looked up): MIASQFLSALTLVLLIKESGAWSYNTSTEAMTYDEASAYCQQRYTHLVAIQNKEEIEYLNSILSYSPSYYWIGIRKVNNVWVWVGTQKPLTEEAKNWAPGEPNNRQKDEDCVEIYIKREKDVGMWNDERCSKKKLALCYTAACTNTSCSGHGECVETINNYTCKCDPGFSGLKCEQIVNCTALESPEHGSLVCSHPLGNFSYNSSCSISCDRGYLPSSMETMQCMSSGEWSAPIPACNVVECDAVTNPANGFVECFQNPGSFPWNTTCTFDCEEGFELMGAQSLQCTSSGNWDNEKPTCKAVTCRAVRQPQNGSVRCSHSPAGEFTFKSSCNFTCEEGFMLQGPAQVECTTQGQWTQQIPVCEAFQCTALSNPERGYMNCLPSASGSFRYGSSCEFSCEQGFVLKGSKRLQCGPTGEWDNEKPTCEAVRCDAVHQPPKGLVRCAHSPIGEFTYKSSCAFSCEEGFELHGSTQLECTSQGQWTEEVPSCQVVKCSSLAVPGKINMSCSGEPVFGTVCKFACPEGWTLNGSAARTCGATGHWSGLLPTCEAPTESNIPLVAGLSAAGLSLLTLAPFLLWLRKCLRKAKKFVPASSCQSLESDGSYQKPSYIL
Sequence of Tumor necrosis factor (Homo sapiens) (P01375 whole entry, looked up): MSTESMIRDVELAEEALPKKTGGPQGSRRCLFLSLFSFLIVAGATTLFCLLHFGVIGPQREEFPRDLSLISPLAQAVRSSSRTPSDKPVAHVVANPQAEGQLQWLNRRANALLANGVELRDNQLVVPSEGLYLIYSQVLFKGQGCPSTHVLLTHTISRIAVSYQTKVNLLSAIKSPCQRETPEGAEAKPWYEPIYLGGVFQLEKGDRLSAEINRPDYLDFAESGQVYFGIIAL

On to `COC[C@H](C)N(C(=O)CCl)c1c(C)csc1C`, for which the outcome in test [1] is “inactive”; in test [2], “inactive”; with CD40, CD40 (gene 958) [3], “inactive”; in [4], “inactive”; in [5], “inactive”; in test [6], “inactive”. For the same compound, the result in test [7], in [8], in test [9], in [10], in test [11] and in [12] was inactive. Moreover, the outcome in the test with CD38, CD38 (gene 952) was “inactive”; in the test with CD40, CD40 (gene 958) [13], “inactive”; in the test with CD69, CD69 (gene 969), “inactive”; in test [14], “inactive”; in [15], “inactive”; in [16] it was “inactive”. Besides, the result in test [17] was inactive.
Broadly, the AC50 is the concentration giving half of the maximal activity seen. With `CC1(C)Cc2cccc(O)c2O1`, the outcome in test [1] was “inactive”; in test [2], “inactive”; in the test with CD40, CD40 (gene 958) [3], “inactive”; in test [4] it was “inactive”; in test [5] it was “inactive”; in test [6] it was “inactive”. The outcome is “inactive” in test [7]; “inactive” in test [8]; “inactive” in [10]; “inactive” in test [11]; “inactive” in [12]; “inactive” in the test with CD38, CD38 (gene 952). Also, the outcome in the test with CD40, CD40 (gene 958) [13] is “inactive”; with CD69, CD69 (gene 969), “inactive”; in [14] it was “inactive”; in [15], “inactive”; in [16], “inactive”; in [17], “inactive”. Besides, in test [9], the AC50 was 4.31 µM (active).
On to `CCCCC(CC)CO[N+](=O)[O-]` (stereo not drawn), for which the AC50 in test [1] was 34.7 µM (active); in test [2], 35.3 µM (active). In addition, the outcome with CD40, CD40 (gene 958) [3] is “inactive”; in test [4] it was “inactive”; in test [5] it was “inactive”; in [6], “inactive”; in test [7], “inactive”; in test [8] it was “inactive”. The outcome in [9] was “inactive”; in test [10] it was “inactive”; in test [11], “inactive”; in [12], “inactive”; in [18], “inactive”; with CD38, CD38 (gene 952), “inactive”. Also, the outcome was “inactive” with CD40, CD40 (gene 958) [13]; “inactive” in the test with CD69, CD69 (gene 969); “inactive” in test [14]; “inactive” in test [15]; “inactive” in test [16]; “inactive” in test [17].
